This excerpt belongs to a sample that is enriched for hits.
12-LOX inh: blocks human arachidonate 12S-lipoxygenase. Potency, µM (titrated, usually from 108 µM), without a hit: at the highest dose activity change, negative = inhibition, most hits filed as inhibitors. hit rate 1.1% among 580,000. P18054. purified 12hLO, xylenol orange hydroperoxide absorbance; also: potency is read from the fitted curve at half-maximal effect
Target sequence (P18054 whole entry, looked up): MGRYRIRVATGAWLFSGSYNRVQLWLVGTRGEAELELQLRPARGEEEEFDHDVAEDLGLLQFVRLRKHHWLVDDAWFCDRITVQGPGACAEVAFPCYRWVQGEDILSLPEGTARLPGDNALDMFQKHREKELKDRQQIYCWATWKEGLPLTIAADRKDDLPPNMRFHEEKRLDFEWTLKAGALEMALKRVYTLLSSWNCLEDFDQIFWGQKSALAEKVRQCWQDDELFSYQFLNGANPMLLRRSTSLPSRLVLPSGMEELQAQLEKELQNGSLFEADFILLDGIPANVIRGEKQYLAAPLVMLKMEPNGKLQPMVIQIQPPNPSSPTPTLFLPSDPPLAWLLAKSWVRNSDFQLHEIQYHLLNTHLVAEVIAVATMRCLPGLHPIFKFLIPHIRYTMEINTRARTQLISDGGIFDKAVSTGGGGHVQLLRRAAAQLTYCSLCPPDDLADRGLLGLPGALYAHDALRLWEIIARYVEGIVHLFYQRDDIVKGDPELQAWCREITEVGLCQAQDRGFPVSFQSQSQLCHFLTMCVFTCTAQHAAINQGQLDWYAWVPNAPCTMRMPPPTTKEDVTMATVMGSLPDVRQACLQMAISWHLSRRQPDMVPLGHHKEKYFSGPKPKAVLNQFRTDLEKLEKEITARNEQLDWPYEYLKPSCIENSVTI
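Purified human 12hLO at 150 nM in 25 mM Hepes, 0.01% Triton X-100, pH 7.0, preincubated 15 min at room temperature with compound. Reaction started with 40 uM arachidonic acid, 30 min at room temperature. Hydroperoxide measured by Fe-xylenol orange, 573/405 nm absorbance ratio.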
HT1080NT lethal: kills 2HG-producing HT-1080-NT fibrosarcoma cells | Potency, µM (doses to about 46.1 µM), for inactives: at the highest dose activity, negative = less viability, usual class: cytotoxic | HT-1080-NT fibrosarcoma viability, CellTiter-Glo ATP luminescence, 48 h | hit rate 1.6% among 360,000;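 also: NT is the 2HG producing partner of a matched IDH1 knockdown line; potency is read from the fitted curve at half-maximal effect; 0% = DMSO-treated cells and -100% = media-only wells without cells; nearly all actives have a fitted effect of over 55% in size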
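Viability by CellTiter-Glo luminescence after 48 h compound exposure at 37C of HT-1080-NT cells (750/well, RPMI, 5% FBS). % activity scaled between DMSO wells and medium-only wells, then curve-fitted and categorized by curve class.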
DT40 TDP1 CPT: growth inhibition of DT40 Tdp1-/-;hTDP1 cells with camptothecin (screen for TDP1 inhibitors). Potency, µM (titrated, usually from 46.2 µM), without a hit: at the highest dose activity change, negative = growth inhibition, hits mostly inhibitors. hit rate 12% among 420,000. chicken DT40 Tdp1-/-;hTDP1 cells + 20 nM CPT, ATP luminescence, 48 h; also: potency is read from the fitted curve at half-maximal effect; nearly all actives have a fitted effect of over 55% in size
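Chicken DT40 Tdp1-/- cells complemented with human TDP1, 400 cells/well, exposed to compounds plus 20 nM camptothecin for at least 48 h at 37 C; viability read as ATP content by CellTiter-Glo luminescence.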
IL-1B inflam inh: inflammasome signaling inhibition, IL-1 beta readout; THP-1 LPS/ATP IL-1B secretion, AlphaLISA, 16 h; hits give low values; activity change, % at 57.5 µM; hit rate 4.7% among 360,000; in the data active = activity change below about -50%; inconclusive = mostly about -30% to -49%
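Secreted IL-1B measured by AlphaLISA bead assay after 16 h compound exposure of THP-1 cells; compounds (final up to 57.5 uM) added 1 h before LPS (250 ng/mL) and ATP (1.25 mM) stimulation; lower signal means less secretion.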
HT1080 IDH1KD tx: HT-1080 IDH1 knockdown cell toxicity (counter line); HT-1080 IDH1 knockdown viability, ATP luminescence, 48 h; AID 686971; hit rate 2% among 360,000; Potency, µM (series often up to 46.1 µM), inactives show at the highest dose activity, negative = toxicity, hits mostly cytotoxic;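 also: potency is read from the fitted curve at half-maximal effect; 0% = DMSO wells and -100% = cell-free medium wells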
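Using the IDH1-knockdown HT-1080 line run in the same batch and compound series as the NT line, viability after 48 h at 37 °C was determined by CellTiter-Glo luminescence and expressed as % activity.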
DT40 TDP1 no CPT: qHTS for Inhibitors of human tyrosyl-DNA phosphodiesterase 1 (TDP1): qHTS in cells in absence of CPT. hit rate 15% among 420,000. DT40 Tdp1-/- hTDP1 cells, no CPT, ATP luminescence, 48 h. Potency, µM (doses to about 46.2 µM), for inactives: top-dose activity change, negative = growth inhibition, most hits filed as inhibitors; also: potency is read from the fitted curve at half-maximal effect; nearly all actives have a fitted effect of over 55% in size
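Stably hTDP1-transfected Tdp1-null chicken DT40 cells were treated with library compounds minus camptothecin and grown for at least 48 hr at 37 °C, after which cellular ATP was quantified by luminescence.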
* = called active by the depositor; ? = inconclusive; · = no result given; ! = a repeat was not active; [ ] = dose if it differs, or a comment. Unless noted, calls follow the shape of the dose curve; as a rule, active = well fitted curve in the direction sought with a large enough effect; inconclusive = small, poorly fitted or top-dose-only effect, or another doubt; inactive = no such curve, though single readings can be large; an effect the other way counts as inactive or inconclusive. Unless noted, % is scaled to controls: 0 for no effect and ±100 for the full control effect.

SMILES | 12-LOX inh | HT1080NT lethal | DT40 TDP1 CPT | IL-1B inflam inh | HT1080 IDH1KD tx | DT40 TDP1 no CPT
CCN(C(=O)Cc1noc2ccccc12)c1cc(Cl)ccc1OC | -1.1% | · | · | · | · | ·
CCOC(=O)c1oc2c(c1C)-c1nn(Cc3ccc(Cl)cc3)cc1CC2 | -18.8% | · | 16.4µM* | · | · | 20.6µM*
Cc1ccc(CNC(=O)c2oc3c(c2C)-c2nn(Cc4ccc(Cl)cc4)cc2CC3)cc1 | ? | · | 10.3µM* | · | · | 9.2µM*
COC(=O)CCc1c(C)c(C(=O)c2cc(OC)c(OC)c(OC)c2)c2ccccn12 | 0.0% | ? | ? | 57.8 | ? | ?
O=C(Nc1ccc(S(=O)(=O)N2CCOCC2)cc1)C1CC1 | -4.1% | 4.1% | -28.5% | 6.4 | 1.1% | -1.5%
COc1ccc(S(=O)(=O)c2nnn(-c3cccc(Cl)c3)c2N)cc1 | -23.4% | -8.1% | 11.6µM* | 16.4 | -4.4% | 20.6µM*!
O=C(Nc1nccs1)c1ccc(-c2ccccc2Cl)o1 | 13.0% | ? | ? | -88.9* | 26.3%[9.24 µM] | ?
CCOc1ccccc1NC(=O)Cn1cnc2onc(-c3ccc(F)cc3)c2c1=O | -15.2% | · | ? | · | · | ?
CSc1ccc(/C=C(/C#N)C(=O)NC2CCCC2)cc1 | 8.4% | · | · | · | · | ·
Cc1cccc2c(C(=O)N3CCN(c4ccccc4)CC3)cc(-c3ccncc3)nc12 | 0.0% | 1.3µM* | 2.59µM* | 5.6 | 1.3µM* | 2.91µM*
CCOC(=O)N1CCN(C(=O)CN(c2ccc(C)cc2C)S(=O)(=O)c2ccccc2)CC1 | -17.0% | · | -0.3% | · | · | -20.6%
C=CCOC1=CS(=O)(=O)N(Cc2ccc(Br)cc2)c2ccc(Br)cc21 | -26.9% | -2.7% | 16.4µM* | 27.4 | 3.1% | ?
CCOC(=O)c1c(-c2ccc(OC)c(OC)c2)csc1NC(=O)c1ccc(C)cc1 | ? | · | -18.2% | · | · | -18.3%
CC(C)C1=NOC2(CCN(Cc3ccc(Cl)cc3)CC2)C1 | 5.4%[6.33 µM] | · | · | · | · | ·
CCCOc1ccc(F)cc1-c1cc(C(=O)NCc2cc(OC)cc(OC)c2)[nH]n1 | 0.8% | -23.2% | 18.4µM* | -20.7 | -25.9% | ?
O=C(Cc1ccccc1)NC1CCN(C(=O)c2ccc([N+](=O)[O-])cc2)CC1 | -6.1% | 9.4% | -1.9% | 1.9 | 15.8% | -13.3%
COc1ccccc1C1=NN(C(=S)Nc2ccccc2)C(c2ccco2)C1 (stereo unspecified) | ? | -1.5% | ? | 8.4 | -5.9% | ?
C=CCn1c(=O)c2c(C)c(C)sc2n2c(Nc3ccccc3)nnc12 | -2.3% | ? | 23.1µM* | -17.6 | ? | 23.1µM*
COc1cc2c(cc1OC)-c1cc(Nc3ccc4c(c3)OCCO4)nc(=O)n1CC2 | 18.0% | -12.4% | -29.5% | -70.3* | -2.4% | ?
CN(C)c1ccc(/C=C/c2nc3ccccc3o2)cc1 | · | · | 8.7% | · | · | ?
CC(C)CNc1nc2c(c(=O)[nH]c(=O)n2C)n1C(C)C | 19.8% | · | · | · | · | ·
CC(C)(C)c1ccc(C(=O)NC(Cc2c[nH]c3ccccc23)C(=O)OCC(=O)c2ccc(Br)cc2)cc1 (stereo unspecified) | -11.3% | · | -8.4% | · | · | ?
Cc1ccc(S(=O)(=O)NCCS(=O)(=O)N2CCN(c3ccc(F)cc3)CC2)cc1 | · | 1.1% | ? | 3.1 | 1.5% | 11.6µM*
COc1ccc(-c2cc(C#N)nc(Cl)n2)cc1 | 4.47µM* | 7.31µM* | 4.11µM* | · | 9.2µM* | 4.61µM*
CCn1cc(C(=O)NCc2ccccc2Cl)c(=O)c2cc(S(=O)(=O)N3CCCCCC3)ccc21 | 0.0% | · | ? | · | · | 20.6µM*
SMILES | 12-LOX inh | HT1080NT lethal | DT40 TDP1 CPT | IL-1B inflam inh | HT1080 IDH1KD tx | DT40 TDP1 no CPT
COc1cccc2sc(Nc3nnc(-c4ccc(F)cc4)o3)nc12 | 9.7% | -7.3% | 5.8µM* | 14.5 | -24.2% | 5.8µM*
COc1ccccc1OCCN1C(=O)C2(SC(NC(C)=O)=NN2C(C)=O)c2ccccc21 (stereo unspecified) | 29.7% | · | · | · | · | ·
O=C(Cn1ncc2c3ccccc3n(Cc3ccccc3F)c2c1=O)NCCCN1CCCC1=O | -13.2% | -17.0% | ? | -52.7* | -25.2% | -20.5%
COc1ccc2cnn(CC(=O)N(Cc3ccccc3)Cc3ccccc3)c(=O)c2c1OC | 25.1% | · | · | · | · | ·
Cc1ccccc1OCC(O)CN1CCN(c2nccs2)CC1 (stereo unspecified) | 7.5% | · | · | · | · | ·
CCOC(=O)c1nc2ccc(C)cc2c2c1C1CC(c3c(Cl)cccc31)N2C(=O)OCc1ccccc1 (stereo unspecified) | ? | 2.8% | 14.6µM* | 11.4 | -29.4% | 18.4µM*
O=C(/C=C/c1cccs1)Nc1ccc(N2CCOCC2)c(S(=O)(=O)Nc2cc(Cl)ccc2Cl)c1 | 3.0% | 2.6% | ? | -2.3 | -6.0% | 23.1µM*
O=C(Nc1nnc(S(=O)(=O)N2CCCCCC2)s1)c1ccccc1Cl | -3.5% | 5.6% | ? | 4.2 | 0.2% | -26.6%
Cn1c(/C(C#N)=C(\O)c2cc(Cl)sc2Cl)nc2ccccc21 | 29.1% | 2.4% | 18.4µM* | 39.5 | -11.2% | ?
COc1ccc(C(O)c2nc(-c3ccc(F)cc3OC)cs2)cc1 (stereo unspecified) | 6.9% | -4.8% | 25.9µM* | -16.4 | 15.9% | ?
CN(CC(=O)Nc1ccc(F)cc1)C(=O)c1cccc(S(=O)(=O)N2CCN(c3ccc(F)cc3)CC2)c1 | -17.3% | -15.3% | 14.6µM* | -15.7 | ? | 13µM*
COc1ccc(OC)c(NC(=O)c2cc(-c3ccc(Cl)s3)nc3ccccc23)c1 | -16.1% | · | -27.5% | · | · | 14.6µM*
CC(=O)Nc1ccc(NC(=O)CN(C)CC(=O)Nc2ccccc2Br)cc1 | 0.4% | -3.1% | -1.2% | 91.9 | -9.9% | -7.4%
CC(=O)Nc1nc(-c2cccc3ccccc23)cs1 | -2.1% | -11.1% | 14.6µM* | -10.1 | -4.6% | ?
COc1cccc(-c2nnc(-c3ccc(C)o3)o2)c1 | -1.7% | 14.9% | 7.2% | -2.4 | 8.8% | -10.6%
CC1CCN(C(=O)c2cnn(-c3cccc(Cl)c3)c2C2CCN(C(=O)OC(C)(C)C)CC2)CC1 | -5.1% | · | 20.6µM* | · | · | ?
CCCN(CC1CCOC1)S(=O)(=O)c1ccc(C)cc1C (stereo unspecified) | 28.7% | · | · | · | · | ·
Brc1ccc(-c2nc(-c3ccccc3)no2)o1 | 0.0% | -0.3% | -1.2% | 2.8 | 0.7% | 4.9%
